Measurements published in PubChem BioAssay (NCATS).
Records with an inconclusive call do not appear. Calls of active or inactive are those of the source. Calls follow the shape of the dose curve; as a rule, active = well fitted cell-killing curve with a large enough effect; inconclusive = small, poorly fitted or top-dose-only effect, or effect the other way; inactive = no such curve, though single readings can be large or run the other way.

Experiments:
[1] = Quantitative High-Throughput drug screen in 47 multiple myeloma cell lines against the NCATS MIPE library collection: LP1_DSMZ cell viability assay (AID 1918982); also: nearly all actives have a fitted effect of over 35% in size
Procedure, shortened: (§1)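 500 cells/well; MIPE 4.0 drugs pin-transferred; 48 h, 37C, 5% CO2. CellTiter-Glo, 5 min RT, luminescence. Controls: DMSO 100%, media 0%.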

[2] = Quantitative High-Throughput drug screen in 47 multiple myeloma cell lines against the NCATS MIPE library collection: KMS28PE_JCRB cell viability assay (AID 1918983); also: nearly all actives have a fitted effect of over 35% in size
Procedure, shortened: as §1

[3] = Quantitative High-Throughput drug screen in 47 multiple myeloma cell lines against the NCATS MIPE library collection: OCIMY7_PLB cell viability assay (AID 1918987); also: nearly all actives have a fitted effect of over 65% in size
Procedure, shortened: as §1

[4] = Quantitative High-Throughput drug screen in 47 multiple myeloma cell lines against the NCATS MIPE library collection: OPM1_PLB cell viability assay (AID 1918989); also: nearly all actives have a fitted effect of over 40% in size; as to viability (% of control): series mostly up to about 46 µM
Procedure, shortened: as §1

[5] = Quantitative High-Throughput drug screen in 47 multiple myeloma cell lines against the NCATS MIPE library collection: U266_ATCC cell viability assay (AID 1919864); also: nearly all actives have a fitted effect of over 35% in size;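 as to viability (% of DMSO control): 0% = media-only wells without cells and 100% = DMSO-only wells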
Procedure, shortened: as §1

[6] = Quantitative High-Throughput drug screen in 47 multiple myeloma cell lines against the NCATS MIPE library collection: KMS34_JCRB cell viability assay (AID 1918985); also: nearly all actives have a fitted effect of over 40% in size
Procedure, shortened: as §1

[7] = Quantitative High-Throughput drug screen in 47 multiple myeloma cell lines against the NCATS MIPE library collection: SKMM1_PLB cell viability assay (AID 1919863); conditions: SKMM1 myeloma viability, CellTiter-Glo ATP, 48 h; viability: active compounds read low; also: nearly all actives have a fitted effect of over 35% in size; as to viability: series mostly up to about 46 µM
Procedure, shortened: as §1

[8] = Quantitative High-Throughput drug screen in 47 multiple myeloma cell lines against the NCATS MIPE library collection: XG6_PLB cell viability assay (AID 1919865); also: nearly all actives have a fitted effect of over 40% in size
Procedure, shortened: as §1

[9] = Quantitative High-Throughput drug screen in 47 multiple myeloma cell lines against the NCATS MIPE library collection: OCIMY5_PLB cell viability assay (AID 1918988); also: nearly all actives have a fitted effect of over 65% in size
Procedure, shortened: as §1

[10] = Quantitative High-Throughput drug screen in 47 multiple myeloma cell lines against the NCATS MIPE library collection: L363_DSMZ cell viability assay (AID 1918984); also: nearly all actives have a fitted effect of over 40% in size
Procedure, shortened: as §1
Potency is read from the fitted curve at half-maximal effect.

COc1ccc(CC2c3cc(OC)c(OC)cc3CC[N+]2(C)CCC(=O)OCCCCCOC(=O)CC[N+]2(C)CCc3cc(OC)c(OC)cc3C2Cc2ccc(OC)c(OC)c2)cc1OC (centres undefined)
active: Potency [3] 4130 nM
inactive: viability (% of control) [1] 101% [at 5.15 µM] | viability, % of DMSO control [2] 105% [at 5.15 µM] | viability (% of control) [4] 96.3% [at 5.15 µM] | viability (% of DMSO control) [5] 135% [at 5.15 µM]

CN1CC[C@@H](c2c(O)cc(O)c3c(=O)cc(-c4ccccc4Cl)oc23)[C@@H](O)C1
active: Potency [1] 66.2 nM | Potency [2] 132 nM | Potency [6] 74.3 nM | Potency [3] 29.6 nM | Potency [4] 83.3 nM | Potency [7] 187 nM

CC(C)(O)CCc1ccc(OCc2cc(-c3cccc(OC(F)F)c3)c3ncccc3c2)cc1
active: Potency [8] 20900 nM
inactive: Potency [1] | Potency [2] | Potency [6] | Potency [4] | viability [7] 123%

NCC(=O)Nc1ccc(-n2nc(C(F)(F)F)cc2-c2ccc3c(ccc4ccccc43)c2)cc1
active: Potency [1] 23500 nM | Potency [2] 29600 nM | Potency [3] 16600 nM | Potency [9] 29600 nM | Potency [4] 18700 nM | Potency [7] 37200 nM | Potency [5] 20900 nM | Potency [8] 18700 nM

CC1(O)CC(c2nc(-c3ccc4ccc(-c5ccccc5)nc4c3)c3c(N)nccn23)C1 (centres undefined)
active: Potency [1] 235 nM | Potency [2] 264 nM | Potency [6] 590 nM | Potency [3] 209 nM | Potency [9] 235 nM | Potency [4] 18700 nM | Potency [8] 5260 nM

CS(=O)(=O)c1ccc(-c2cnc(N)c(C(=O)Nc3ccccc3)n2)cc1
active: Potency [3] 1660 nM | Potency [9] 2640 nM | Potency [4] 10500 nM
inactive: Potency [1] | Potency [2]

CC(C)(C)c1cc(C(C)(C)C)c(NC(=O)c2c[nH]c3ccccc3c2=O)cc1O
inactive: Potency [1] | Potency [2] | Potency [6] | Potency [4] | viability [7] 97.5% | Potency [5] | Potency [8]

C[C@@]12O[C@@H](C[C@]1(O)CO)n1c3ccccc3c3c4c(c5c6ccccc6n2c5c31)CNC4=O
active: Potency [1] 5260 nM | Potency [2] 2090 nM | Potency [6] 526 nM | Potency [3] 66.2 nM | Potency [4] 264 nM | Potency [7] 5260 nM | Potency [5] 2090 nM | Potency [8] 209 nM

Nc1ccccc1NC(=O)c1ccc(CNC(=O)OCc2cccnc2)cc1
active: Potency [1] 1660 nM | Potency [2] 2350 nM | Potency [6] 935 nM | Potency [3] 1660 nM | Potency [9] 1320 nM | Potency [4] 743 nM | Potency [7] 1320 nM | Potency [8] 2350 nM

COc1cc(C(=O)NS(=O)(=O)c2ccccc2C)ccc1Cc1cn(C)c2ccc(NC(=O)OC3CCCC3)cc12
active: Potency [1] 20900 nM | Potency [2] 23500 nM | Potency [3] 14800 nM | Potency [9] 18700 nM | Potency [4] 7430 nM | Potency [7] 18700 nM | Potency [5] 18700 nM | Potency [8] 14800 nM

O=c1[nH]c(=O)n(C2CCCO2)cc1F (centres undefined)
inactive: Potency [1] | Potency [2] | Potency [6] | Potency [4]

Clc1cccc(-c2nnnn2Cc2cccnc2)c1Cl
active: Potency [3] 3720 nM | Potency [8] 16600 nM
inactive: Potency [1] | Potency [2] | Potency [6] | Potency [9] | Potency [4]

COC(=O)C[C@](O)(CCCC(C)(C)O)C(=O)O[C@@H]1C(OC)=C[C@]23CCCN2CCc2cc4c(cc2[C@H]13)OCO4
inactive: Potency [1] | Potency [2] | Potency [3] | Potency [4] | Potency [8]
active: Potency [6] 16600 nM

CN(C)CC=CC(=O)Nc1cc2c(Nc3ccc(F)c(Cl)c3)ncnc2cc1O[C@H]1CCOC1
active: Potency [2] 18700 nM | Potency [10] 1320 nM | Potency [6] 20900 nM | Potency [3] 372 nM | Potency [9] 3320 nM | Potency [4] 3720 nM | Potency [7] 6620 nM | Potency [5] 20900 nM | Potency [8] 2640 nM

CC1(C)CC(=O)c2c(C(F)(F)F)nn(-c3ccc(C(N)=O)c(NC4CCC(OC(=O)CN)CC4)c3)c2C1 (centres undefined)
active: Potency [2] 235 nM | Potency [10] 83.3 nM | Potency [6] 166 nM | Potency [3] 83.3 nM | Potency [4] 166 nM | Potency [7] 264 nM | Potency [5] 166 nM | Potency [8] 296 nM

CNC(=O)c1ccc(N2C(=S)N(c3cnc(C#N)c(C(F)(F)F)c3)C(=O)C23CCC3)cc1F
active: Potency [2] 26400 nM | Potency [10] 7430 nM | Potency [3] 526 nM | Potency [9] 118 nM | Potency [4] 2640 nM | Potency [5] 662 nM | Potency [8] 93.5 nM
inactive: Potency [6]

Cn1cc(-c2[nH]c3cc(NC(=O)[C@H](N)C4CCCCC4)cc4c3c2C=NNC4=O)cn1
active: Potency [2] 1480 nM | Potency [10] 118 nM | Potency [6] 4690 nM | Potency [3] 6620 nM | Potency [9] 1480 nM | Potency [4] 1180 nM | Potency [5] 18700 nM | Potency [8] 209 nM

COc1cc(OC2CCN(C)CC2)ccc1Nc1ncc2c(n1)n(C1CCCC1)c(=O)n2C
active: Potency [2] 16600 nM | Potency [10] 7430 nM | Potency [6] 16600 nM | Potency [3] 2960 nM | Potency [9] 9350 nM | Potency [4] 7430 nM | Potency [5] 14800 nM | Potency [8] 4690 nM

CNC(=O)c1cc(Oc2ccc(NC(=O)Nc3cc(C(C)(C)C)nn3-c3ccc4ncccc4c3)c(F)c2)ccn1
active: Potency [2] 9350 nM | Potency [10] 18700 nM | Potency [6] 7430 nM | Potency [3] 6620 nM | Potency [9] 6620 nM | Potency [4] 5260 nM | Potency [5] 13200 nM | Potency [8] 7430 nM

NC(=O)Nc1cc(-c2cccc(F)c2)sc1C(=O)N[C@H]1CCCNC1
active: Potency [2] 2640 nM | Potency [10] 16.6 nM | Potency [6] 93.5 nM | Potency [3] 264 nM | Potency [9] 74.3 nM | Potency [4] 296 nM | Potency [5] 5900 nM | Potency [8] 83.3 nM

O=C(c1cncc(Br)c1)N1CCC(N2CCCC2)CC1
inactive: Potency [1] | Potency [10] | Potency [3] | Potency [8]

CC(C)(C)OC(=O)Nc1ccc(-c2cc(C(=O)NCCCCCCC(=O)NO)no2)cc1
active: Potency [2] 2350 nM | Potency [10] 469 nM | Potency [6] 2350 nM | Potency [3] 1320 nM | Potency [9] 1870 nM | Potency [4] 1870 nM | Potency [7] 2090 nM | Potency [5] 2960 nM | Potency [8] 3720 nM

Cc1nc(N)ncc1-c1nc(N2CCOCC2)c2sc(C(C)(C)O)cc2n1
active: Potency [2] 118 nM | Potency [10] 74.3 nM | Potency [6] 1660 nM | Potency [3] 1180 nM | Potency [9] 662 nM | Potency [4] 1180 nM | Potency [7] 166 nM | Potency [8] 3320 nM

CCC(=C(c1ccccc1)c1ccc(OCCN(C)C)cc1)c1ccccc1
active: Potency [2] 18700 nM | Potency [10] 20900 nM | Potency [3] 20900 nM | Potency [9] 29600 nM | Potency [4] 20900 nM | Potency [7] 20900 nM | Potency [8] 20900 nM
inactive: Potency [6]

CCOc1ccccc1OCCNC(C)Cc1ccc(OC)c(S(N)(=O)=O)c1 (centres undefined)
inactive: Potency [2] | Potency [10] | Potency [6] | Potency [3] | Potency [9] | Potency [4] | Potency [5] | Potency [8]

COc1ccc2c(c1)CC[C@@H](CN(C)CC(=O)O)[C@H]2c1ccccc1
active: Potency [2] 4180 nM | Potency [10] 1660 nM | Potency [6] 4690 nM | Potency [3] 833 nM | Potency [9] 1480 nM | Potency [4] 10500 nM | Potency [7] 1050 nM | Potency [5] 16600 nM | Potency [8] 833 nM

CC[C@@H]1C(=O)N(C)c2cnc(Nc3ccc(C(=O)NC4CCC(N5CCN(CC6CC6)CC5)CC4)cc3OC)nc2N1C(C)C (some centres undefined)
active: Potency [2] 209 nM | Potency [10] 14.8 nM | Potency [6] 105 nM | Potency [3] 833 nM | Potency [9] 74.3 nM | Potency [4] 166 nM | Potency [7] 2350 nM | Potency [5] 5900 nM | Potency [8] 209 nM

Nc1cc(C(F)(F)F)c(-c2cc(N3CCOCC3)nc(N3CCOCC3)n2)cn1
active: Potency [2] 935 nM | Potency [10] 209 nM | Potency [6] 833 nM | Potency [3] 590 nM | Potency [9] 187 nM | Potency [4] 1050 nM | Potency [7] 662 nM | Potency [5] 4690 nM | Potency [8] 662 nM

CC(C)c1cc(-c2n[nH]c(=O)n2-c2ccc3c(ccn3C)c2)c(O)cc1O
active: Potency [2] 13.2 nM | Potency [10] 11.8 nM | Potency [6] 26.4 nM | Potency [3] 11.8 nM | Potency [4] 29.6 nM | Potency [7] 74.3 nM | Potency [5] 37.2 nM | Potency [8] 59 nM
